# Screening data: PubChem, National Center for Advancing Translational Sciences (NCATS)
# Luciferase inh – inhibitors of firefly luciferase | P08659 | purified firefly luciferase, luminescence, 8 min | Potency, µM (highest dose often 57.1 µM), most hits filed as inhibitors | 2.2% of 72,000 active; active = well fitted inhibition curve with a large enough effect; inconclusive = small, poorly fitted or top-dose-only effect; note: nearly all actives have a fitted effect of over 40% in size
# Target sequence (P08659 whole entry, looked up): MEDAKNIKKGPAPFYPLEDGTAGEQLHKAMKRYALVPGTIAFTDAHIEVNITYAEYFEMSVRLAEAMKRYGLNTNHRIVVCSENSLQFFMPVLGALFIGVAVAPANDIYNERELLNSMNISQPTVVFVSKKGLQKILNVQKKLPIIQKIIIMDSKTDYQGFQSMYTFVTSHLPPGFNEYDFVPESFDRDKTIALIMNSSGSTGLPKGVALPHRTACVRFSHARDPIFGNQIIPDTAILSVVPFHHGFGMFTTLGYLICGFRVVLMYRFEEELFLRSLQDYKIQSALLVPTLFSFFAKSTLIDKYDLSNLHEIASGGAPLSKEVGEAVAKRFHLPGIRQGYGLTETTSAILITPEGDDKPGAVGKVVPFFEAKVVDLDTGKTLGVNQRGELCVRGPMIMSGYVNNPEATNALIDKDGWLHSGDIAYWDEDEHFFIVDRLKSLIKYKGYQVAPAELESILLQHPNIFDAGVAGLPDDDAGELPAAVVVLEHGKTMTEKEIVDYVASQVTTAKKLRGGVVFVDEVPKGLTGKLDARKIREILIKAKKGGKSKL
#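 Here, luciferase activity is measured as luminescence following an 8 min room-temperature reaction at 10 uM ATP, pH 7.2. Every library sample is titrated.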
# PK Bst – modulators of Bacillus stearothermophilus pyruvate kinase; purified pyruvate kinase, luminescence ATP production; ribose 5-phosphate activator present at AC10; Potency, µM; 1.2% of 51,000 active; in the data active = potency below about 11 µM; inconclusive = mostly about 12 µM to 25 µM;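 the screen sought inhibitors and activators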
# Numbers stand for hits; 0 = inactive; ? = inconclusive; - = no result shown; ! = not confirmed by another sample; [ ] = dose if it differs, or a comment. Compounds with a hit are over-represented: about 2.5% of the library has one in this group of screens.
SMILES,Luciferase inh,PK Bst
Cc1cc(N2CCOCC2)nc2ccc(NC(=O)CCC(=O)N3CCCC(C)C3)cc12 (stereo not given),25µM,-
CCOc1ccc(OCc2cccc(C(=O)N3CCCC3)c2)cc1,13µM,?
Cc1occc1C(=O)Nc1ccccc1C(=O)O,0,-
Cc1occc1C(=O)Nc1ccc2ccccc2c1,20µM,-
O=C(O)[C@H]1C[C@H](C(=O)O)N1,0,-
Cc1occc1C(=O)Nc1nnc(C(F)(F)F)s1,0,0
COc1cccc(C(=O)Nc2c(F)c(F)c(F)c(F)c2F)c1,0,0
COC(=O)c1ccc(NC(=O)CSc2nnc(C)n2-c2ccccc2)cc1,0,0
CCC(c1ccccc1)c1nc(-c2ccccn2)no1 (stereo not given),0,-
CC(C)C1=C[C@@]23CC[C@@H]4[C@](C)(CCC[C@@]4(C)C(=O)O)[C@@H]2C[C@@H]1[C@@H](C(=O)O)[C@@H]3C(=O)O,0[11.4 µM],-
CN(C)S(=O)(=O)N1CCN(S(=O)(=O)c2ccc(F)cc2)CC1,0,0
O=C1[C@@H]2[C@H]3[C@H](O)[C@H](O)C/C(=N/OCc4ccccc4)[C@H]3CC[C@H]2C(=O)N1c1ccc(F)cc1F,0[11.4 µM],-
Cc1occc1C(=O)Nc1cc(C(C)(C)C)on1,16µM,-
O=C(O)[C@@H]1CS[C@@]2(CCCN(Cc3ccccc3)C2)N1,0[11.4 µM],-
N=C1[C@@H](O)[C@]2(I)c3ccccc3N3C(=N)[C@H](O)[C@@H]4c5ccccc5N1[C@@H]4[C@@H]32,0[11.4 µM],-
COc1ccc(C(=O)Nc2ccccc2C(=O)NCCN2CCOCC2)cc1,0,0
COc1cccc(C(=O)Nc2cccc(SC)c2)c1,12.6µM,-
CCOC(=O)c1c(NC(=O)c2ccco2)sc2c1CCCCC2,0,-
CCN(CC)CCC[C@H](C)Nc1c2ccc(Cl)cc2nc2ccc(OC)cc12,6.3µM!,-
O=c1[nH]c(=S)[nH]c2c1CN(CCCN1CCOCC1)CN2,0[11.4 µM],-
N#C[C@H](C(=O)O)C(c1c(Cl)cccc1Cl)[C@H](C#N)C(=O)O,0[11.4 µM],-
CN=Cc1sc2ccccc2c1O,0,-
C=CCOc1ccc(/C=C/C(C)=N\O)cc1,16µM,-
O=C(O)c1cccc(COc2ccc(CO)cc2Cl)c1,1µM,0.95
CCOc1ccc(-c2nnc(N)s2)cc1,15.8µM,-
SMILES,Luciferase inh,PK Bst
C=CCOC(=O)C(C#N)c1nc2ccccc2nc1N1CCC(C(=O)OCC)CC1 (stereo not given),0,0
OCc1cc([C@@H](O)CNCCCCCCOCCCCc2ccccc2)ccc1O,15.8µM!,-
c1ccc(Cc2ccc(OCCn3cncn3)cc2)cc1,0,0
Cn1c(=O)c2c(nc(NCc3ccco3)n2Cc2ccc(Cl)cc2Cl)n(C)c1=O,0,0
COc1ccc(-c2nnc(-c3ccc(N(C)C)cc3)o2)cc1,0,0
COc1ccc(-c2nnc(N(C)C(=O)c3cccnc3)s2)cc1,6.3µM,-
CC(CCc1ccccc1)NCC(O)c1ccc(O)c(C(N)=O)c1 (stereo not given),0,0
COc1ccc2oc(C(=O)CCC(=O)O)c(N)c2c1,0,-
Cc1cn([C@H]2C=C[C@H](CO)O2)c(=O)[nH]c1=O,0,-
CCOC(=O)c1ccc(N)cc1,0,-
CCOc1ccc(OCc2cccc(C(=O)O)c2)cc1,0.79µM,0.76
CCOC(=O)NC(Nc1nc2ccccc2s1)(C(=O)OCC)C(F)(F)F (stereo not given),0,0
COc1ccc(C(=O)Nc2cc(OC)ccc2OC)cc1,20µM,-
Oc1cc(O)c2c(c1)O[C@H](c1ccc(O)c(O)c1)[C@@H](O)[C@@H]2c1c(O)cc(O)c2c1O[C@@H](c1ccc(O)c(O)c1)[C@H](O)C2,0[11.4 µM],-
CCSc1nnc(C)n1-c1ccc(C(=O)O)cc1,0,6.6
Cc1ccc(-c2nc3ccccc3[nH]2)cc1NC(=O)c1ccco1,20µM,0
CCc1c(O)c2c(c(O)c1C(C)=O)C(=O)c1c(cc(O)c(C(=O)O)c1C(=O)O)C2=O,0[11.4 µM],-
CCOc1ccc(/C(=N\O)C(C)NO)cc1 (stereo not given),0,-
COc1ccc(S(=O)(=O)N2CCn3c2nc2ccccc23)cc1,0,0
CC(C)=CCC/C(C)=C/CO/N=C1/C[C@@H](O)[C@@H](O)[C@@H]2[C@@H]3C(=O)N(C4CCCCC4)C(=O)[C@H]3CC[C@H]12,0[11.4 µM],-
COc1ccc(C(=O)Nc2ccccc2C(N)=O)cc1,12.6µM,0
COc1ccc(-c2nnc(-c3ccc(N)cc3)o2)cc1,7.94µM,3.27
Cc1noc(C)c1C(=O)OCC(=O)c1c[nH]c2ccccc12,16µM,-
O=C(Nc1cccc(-c2nc3ccccc3[nH]2)c1)c1cccc(NC(=O)c2ccco2)c1,0,0
C/C=C\C[C@H](C)[C@H](O)[C@H]1C(=O)N[C@@H](CC)C(=O)N(C)CC(=O)N(C)[C@@H](CC(C)C)C(=O)N[C@@H](C(C)C)C(=O)N(C)[C@@H](CC(C)C)C(=O)N[C@@H](C)C(=O)N[C@@H](C)C(=O)N(C)[C@@H](CC(C)C)C(=O)N(C)[C@@H](CC(C)C)C(=O)N(C)[C@@H](C(C)C)C(=O)N1C,0,-
SMILES,Luciferase inh,PK Bst
COc1cc(O)c(C(=O)/C=C\c2ccc3c(c2)OCO3)c(OC)c1,0[11.4 µM],-
CC(C)Nc1oc(-c2cccc3ccccc23)nc1C#N,20µM,0
O=C(COC(=O)C1CCCN1S(=O)(=O)c1ccc(Cl)cc1)Nc1ccc2c(c1)OCO2 (stereo not given),0,0
Cc1ccc(C(=O)Oc2ccc3c(c2)ncn3C)cc1,16µM,?
CC12CC[C@@H]3c4ccc(OP(=O)(O)O)cc4CCC3C1CCC2=O (stereo not given in full),0[11.4 µM],-
CC(=O)O[C@@H]1CC[C@]2(C)C(=C[C@@H]([C@@H]3C=C4C[C@@H](OC(C)=O)CC[C@]4(C)C4=C3[C@H]3C[C@@H]5O[C@@]6(CC[C@H](C)CO6)[C@@H](C)[C@@H]5[C@@]3(C)CC4)C3=C2CC[C@@]2(C)[C@H]4[C@@H](C)[C@]5(CC[C@H](C)CO5)O[C@@H]4C[C@H]32)C1,0[11.4 µM],-
O=C(Nc1ncc2c(n1)CC(c1ccccc1)CC2=O)c1ccco1 (stereo not given),0,0
Clc1ccc(OCCn2ccnc2)c2ccccc12,0,-
COc1ccc(C(=O)NCC(=O)NC2=NCCS2)cc1,0,-
CC1CCN(C(=O)CN2C(=O)c3ccccc3S2(=O)=O)CC1,0,0
Cc1ncsc1C(=O)Nc1nc2c(s1)CC(C)CC2 (stereo not given),10µM,10.3
Nc1ccn([C@@H]2O[C@H](COC(=O)C34CC5CC(CC(C5)C3)C4)[C@@H](O)[C@@H]2O)c(=O)n1,0[11.4 µM],-
Cc1ccc(-c2nn(CC(=O)NCCN3CCOCC3)c(=O)c3ccccc23)cc1,0,0
O=c1nc2n(c3c1oc1ccccc13)Cc1ccccc1-2,0,0
COc1ccc(NC(=O)C2CCCCN2S(=O)(=O)c2ccc(F)cc2)c(OC)c1 (stereo not given),0,0
CCCN1C(=O)/C(=C2\SC(N3CCCCC3)=NC2=O)c2ccccc21,16µM,?
CCn1c(/C=N/n2cnnc2)nc2ccccc21,0,-
CCOc1ccc(-c2nn3c(-c4ccc(OC)cc4)nnc3s2)cc1,0,0
N#Cc1c(NC(=O)c2ccncc2)sc2c1CCC2,20µM,-
C=C1C[C@@]23C[C@]1(O)CC[C@@H]2[C@]12C=C[C@@H](O)[C@@](C)(C(=O)O1)[C@@H]2[C@@H]3C(=O)O,0[11.4 µM],-
OCc1ccccc1OCCOc1ccc(Cl)c2cccnc12,0,3.47
COc1ccc(NC(=O)N2CCn3c2nc2ccccc23)cc1,0,5.6
O=C(Nc1ccc(OC(F)(F)F)cc1)c1cnc2n(c1=O)CCS2,0,-
CC(C)CO/N=C1/C[C@@H](O)[C@@H](O)[C@@H]2[C@@H]3C(=O)N(Cc4ccccc4)C(=O)[C@H]3CC[C@@H]12,0[11.4 µM],-
Cc1ccc(C2CC(c3ccco3)n3ncnc3N2)cc1 (stereo not given),0,-
COc1ccc(-c2nnc(SCC(=O)/C(C#N)=C(\C)N)o2)cc1,5.01µM,-
CC(C)=NOCc1ccc(-c2cn([C@@H]3COC[C@@H]3O)nn2)cc1,0[11.4 µM],-
CCOc1ccc(NC(=O)c2ccccc2O)cc1,1.3µM,2.5
O=c1c2cccc3c2c(nn1CN1CCOCC1)-c1ccccc1-3,0,2.9
N/C(CC/C(N)=N/O)=N\O,0[11.4 µM],-
